The values that follow come from the supplement of paper PMC7156485.

Counter-ions that a name gives are not always drawn.
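Note: TDF is a line of transformed human dermal fibroblasts of mesenchymal origin.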

The experiment deals with TDF. The experiment is described as follows: H1.0 immunofluorescence intensity relative to DMSO (% of DMSO); higher = stronger H1.0 induction, active = 120 or more. The conditions noted are these: concentration: 10 µM; 24 h. Put shortly:
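In 384-well plates holding 800 HCC1569 or TDF cells per well in RPMI with 10% FBS, compounds were tested at 10 µM for 24 h at 37 °C in triplicate. Fixation used 3.7% formaldehyde. Staining used a rabbit anti-H1.0 antibody with an AlexaFluor 647 secondary, plus DAPI. Each value, H1.0 nuclear intensity or cell number, is a median of replicates shown as percent of the plate control, and HCC1569 values were smoothed for positional effects.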
As to `CC1OC(Oc2c(-c3ccc(O)c(O)c3)oc3cc(O)cc(O)c3c2=O)C(O)C(O)C1O` (stereo not given) [Quercitrin], the H1.0 immunofluorescence intensity is 101 (inactive).
`CC(N)C1CCC(C(=O)Nc2ccncc2)CC1.Cl.Cl.O` (stereo not given): the H1.0 immunofluorescence intensity was 97.1 (inactive).
The same measure for `CCCC(=O)O[C@]1(C(=O)CO)CC[C@H]2[C@@H]3CCC4=CC(=O)CC[C@]4(C)[C@H]3[C@@H](O)C[C@@]21C` [(11beta)-11,21-dihydroxy-3,20-dioxopregn-4-en-17-yl butyrate]: 84.9 (inactive); for `COC(=O)c1c(C)[nH]c(C)c1C(=O)c1ccccc1Cc1ccccc1`: 92.3 (inactive).
On to `Br.Br.N=C(N)SCCc1ccc(CCSC(=N)N)cc1` [1,4-PBIT dihydrobromide], for which the H1.0 immunofluorescence intensity was 92 (inactive).
For the compound `CCCCCCCCCCC(=O)O` [Undecanoic acid], the H1.0 immunofluorescence intensity was 113 (inactive).
The same measure for `CCCCOC(=O)NS(=O)(=O)c1sc(CC(C)C)cc1-c1ccc(Cn2c(CC)nc3c(C)cc(C)nc32)cc1`: 84.8 (inactive).
On to `Cc1cc(CS(=O)(=O)c2ccccc2)cc(OCc2ccc(CN3CCC[C@@H]3CO)cc2)c1` [PF-543 hydrochloride], for which the H1.0 immunofluorescence intensity is 102 (inactive).
The same measure for `CN1CCN(CCCN2c3ccccc3Sc3ccc(C(F)(F)F)cc32)CC1.Cl.Cl` [Trifluoperazine dihydrochloride]: 107 (inactive); for `CC1=C(CC(=O)O)c2cc(F)ccc2C1=Cc1ccc(S(C)(=O)=O)cc1` [Sulindac sulfone]: 100 (inactive); for `COC1C=COC2(C)Oc3c(C)c(O)c4c(O)c(cc([O-])c4c3C2=O)NC(=O)C(C)=CC=CC(C)C(O)C(C)C(O)C(C)C(OC(C)=O)C1C.[Na+]` (stereo not given): 102 (inactive).
As to `COC(=O)C1C(O)CCC2CN3CCc4c([nH]c5ccccc45)C3CC21` (stereo not given) [Corynanthine], the H1.0 immunofluorescence intensity is 102 (inactive).
`CC(N=C(NC#N)Nc1ccncc1)C(C)(C)C` (stereo not given) [Pinacidil]: the H1.0 immunofluorescence intensity was 89.4 (inactive).
In the case of `Nc1nc(=O)c2ncn(COC(CO)CO)c2[nH]1` [Ganciclovir], the H1.0 immunofluorescence intensity was 95.2 (inactive).
As to `O=C(NCCO[N+](=O)[O-])c1cccnc1` [Nicorandil], the H1.0 immunofluorescence intensity was 91.5 (inactive).
For `Cc1c(C)c2c(c(C)c1O)CCC(C)(C(=O)O)O2` (stereo not given) [Trolox], the H1.0 immunofluorescence intensity is 94.4 (inactive).
As for `CC[n+]1c(C=CN(C)c2ccccc2)n(-c2ccccc2)c2ccc(-c3nc4ccccc4s3)cc21.[I-]` [Akt Inhibitor IV], the H1.0 immunofluorescence intensity was 148 (active).
The same measure for `CC(=O)CC/C=C(\C)CC/C=C(\C)CC/C=C(\C)CCC=C(C)C`: 104 (inactive).
Take `O=c1[nH]ccc2c(S(=O)(=O)N3CCCNCC3)cccc12`: the H1.0 immunofluorescence intensity is 86 (inactive).
In the case of `NC1CCCCC1N.O=C([O-])C(=O)[O-].[Pt+2]` (stereo not given) [Oxaliplatin], the H1.0 immunofluorescence intensity is 97.9 (inactive).
As to `CC(C)NCC(O)c1ccc(O)c(O)c1.O=C(O)C(O)C(O)C(=O)O` (stereo not drawn) [R(-)-Isoproterenol (+)-bitartrate], the H1.0 immunofluorescence intensity is 99 (inactive).
The same measure for `CCCCCC=CCC=CCCCCCCCCCC(=O)O` [Eicosadienoic acid]: 100 (inactive); for `CCCCCCCCCCCC=CCC=CCCCC(=O)O` [Eicosa-5,8-dienoic acid (20:2 n-12)]: 96.8 (inactive); for `Cc1ccc(C)c(-c2cc(C(F)(F)F)nn2-c2ccc(S(N)(=O)=O)cc2)c1`: 97.5 (inactive).
As for `COc1ccc2[nH]cc(CCNC(C)=O)c2c1` [Melatonin], the H1.0 immunofluorescence intensity is 93.4 (inactive).
The same measure for `Cl.O.O=C(O)CN(CCN(CC(=O)O)Cc1ccccc1O)Cc1ccccc1O`: 108 (inactive); for `O=C1CSc2ccccc2N1Cc1cccc(C(F)(F)F)c1` [4-[3-(trifluoromethyl)benzyl]-2H-1,4-benzothiazin-3(4H)-one]: 96.3 (inactive).
With `CC(C)(C)c1nc2c3cc[nH]c(=O)c3c3cc(F)ccc3c2[nH]1` [JAK Inhibitor I], the H1.0 immunofluorescence intensity was 90.3 (inactive).
Then `CC1(C)NC(=O)N(c2ccc([N+](=O)[O-])c(C(F)(F)F)c2)C1=O` [Nilutamide], with 98.9 (inactive); and `COc1c(N2CCNC(C)C2)c(F)cc2c(=O)c(C(=O)O)cn(C3CC3)c12` (stereo not given) [Gatifloxacin], with 94.2 (inactive); and `Cc1nc(C(=O)N2CCC[C@H]2Cc2nnc(-c3ccccc3)o2)c(-c2ccccc2F)s1`, with 97.5 (inactive).
On to `Cc1ccc(NC(=O)c2ccc(CN3CCN(C)CC3)cc2)cc1Nc1nccc(-c2cccnc2)n1` [Imatinib], for which the H1.0 immunofluorescence intensity was 107 (inactive).
For the compound `CC(C)=CCCC(C)=CCCC(C)=CCCC(C)=CCCC(C)=CCCC(C)=CCCC(C)=CCCC(C)=CCCC(C)=CCO` [Solanesol], the H1.0 immunofluorescence intensity is 89.9 (inactive).
The same measure for `COc1cc(C(=O)OC2CC(C)=CCCC(C)=CC(O)C2C(C)C)ccc1O` (stereo not given) [Tschimganidin]: 96.2 (inactive).
With `COc1cc(/C=C/C(=O)O)ccc1O` [Ferulic acid], the H1.0 immunofluorescence intensity was 101 (inactive).
Take `CC(=O)N1CCN(C(=O)/C=C/c2ccc(Sc3ccccc3C(C)C)c([N+](=O)[O-])c2)CC1`: the H1.0 immunofluorescence intensity was 103 (inactive).
Turning to `CC1CC2OC2C=CC=CC(=O)Cc2c(Cl)c(O)cc(O)c2C(=O)O1` (stereo not given) [Radicicol], the H1.0 immunofluorescence intensity was 133 (active).
For the compound `CNC(=O)c1cc(Oc2ccc(NC(=O)Nc3ccc(Cl)c(C(F)(F)F)c3)cc2)ccn1` [Sorafenib], the H1.0 immunofluorescence intensity is 108 (inactive).
On to `COc1cc2ncnc(Nc3ccc(F)c(Cl)c3)c2cc1OCCCN1CCOCC1`, for which the H1.0 immunofluorescence intensity is 105 (inactive).
Regarding `NC1CONC1=O` (racemic) [DL-Cycloserine], the H1.0 immunofluorescence intensity is 92 (inactive).
